# The supplement of paper PMC8728848
# About 410 targets per protein were measured; listed, in parts, are those with the strongest signals and a random draw of the rest.
# Legend:
# Assay in all cases: glycan array binding signal (z-score within array); higher = stronger binding
# Settings in all cases: glycan notation: IUPAC condensed, linker removed
# [1] = target: GlcNAc(b1-2)Man(a1-3)[GlcNAc(b1-4)][GlcNAc(b1-2)Man(a1-6)]Man(b1-4)GlcNAc(b1-4)GlcNAc
# Method in brief: (§1)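 Glycan array data were curated from 3228 arrays in the Consortium for Functional Glycomics database and kept only where the protein sequence was available. Glycan names were converted to IUPAC-condensed notation, and columns mapping to the same glycan were averaged. The binding signal is a within-array Z-score, averaged across arrays of the same protein sequence at different concentrations or buffers and across linkers. Negative Z-scores can be read as non-binding.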
# [2] = target: GlcNAc(b1-2)[GlcNAc(b1-4)]Man(a1-3)[GlcNAc(b1-2)Man(a1-6)]Man(b1-4)GlcNAc(b1-4)GlcNAc
# Method in brief: as §1
# [3] = target: GlcNAc(b1-2)[GlcNAc(b1-4)]Man(a1-3)[GlcNAc(b1-4)][GlcNAc(b1-2)[GlcNAc(b1-6)]Man(a1-6)]Man(b1-4)GlcNAc(b1-4)GlcNAc
# Method in brief: as §1
# GlcNAc(b1-3)Fuc = target: GlcNAc(b1-3)Fuc
# Method in brief: as §1
# [4] = target: GlcNAc(b1-3)Gal(b1-3)GalNAc
# Method in brief: as §1
# [5] = target: GlcNAc(b1-3)Gal(b1-4)GlcNAc(b1-3)Gal(b1-4)GlcNAc(b1-2)Man(a1-3)[GlcNAc(b1-3)Gal(b1-4)GlcNAc(b1-3)Gal(b1-4)GlcNAc(b1-2)Man(a1-6)]Man(b1-4)GlcNAc(b1-4)GlcNAc
# Method in brief: as §1
# [6] = target: GlcNAc(b1-3)Gal(b1-4)GlcNAc(b1-3)Gal(b1-4)GlcNAc(b1-2)[GlcNAc(b1-3)Gal(b1-4)GlcNAc(b1-3)Gal(b1-4)GlcNAc(b1-6)]Man(a1-6)[GlcNAc(b1-3)Gal(b1-4)GlcNAc(b1-3)Gal(b1-4)GlcNAc(b1-2)Man(a1-3)]Man(b1-4)GlcNAc(b1-4)[Fuc(a1-6)]GlcNAc
# Method in brief: as §1
# [7] = target: GlcNAc(b1-4)GlcNAc(b1-4)GlcNAc(b1-4)GlcNAc(b1-4)GlcNAc
# Method in brief: as §1
# [8] = target: GlcNAc(b1-6)Gal(b1-4)GlcNAc
# Method in brief: as §1
# [9] = target: Man(a1-2)Man(a1-3)[Man(a1-6)]Man(a1-6)[Man(a1-2)Man(a1-3)]Man(b1-4)GlcNAc(b1-4)GlcNAc
# Method in brief: as §1
# [10] = target: Neu5Ac(a2-3)Gal(b1-3)GalNAc(b1-4)[Neu5Ac(a2-8)Neu5Ac(a2-3)]Gal(b1-4)Glc
# Method in brief: as §1
# [11] = target: Neu5Ac(a2-3)Gal(b1-3)GlcNAc(b1-2)Man(a1-3)[Neu5Ac(a2-3)Gal(b1-3)GlcNAc(b1-2)Man(a1-6)]Man(b1-4)GlcNAc(b1-4)GlcNAc
# Method in brief: as §1
# [12] = target: Neu5Ac(a2-3)Gal(b1-4)GlcNAc(b1-2)Man(a1-3)[Neu5Ac(a2-3)Gal(b1-4)GlcNAc(b1-2)Man(a1-6)]Man(b1-4)GlcNAc(b1-4)GlcNAc
# Method in brief: as §1
# [13] = target: Neu5Ac(a2-3)Gal(b1-4)GlcNAc(b1-3)Gal(b1-4)[Fuc(a1-3)]GlcNAc
# Method in brief: as §1
# [14] = target: Neu5Ac(a2-3)Gal(b1-4)[Fuc(a1-3)]GlcNAc
# Method in brief: as §1
# [15] = target: Neu5Ac(a2-3)Gal(b1-4)[Fuc(a1-3)]GlcNAc(b1-3)Gal
# Method in brief: as §1
# [16] = target: Neu5Ac(a2-6)Gal(b1-4)GlcNAc(b1-2)Man(a1-3)[Neu5Ac(a2-6)Gal(b1-4)GlcNAc(b1-2)Man(a1-6)]Man(b1-4)GlcNAc(b1-4)[Fuc(a1-6)]GlcNAc
# Method in brief: as §1
# [17] = target: Neu5Ac(a2-6)Gal(b1-4)GlcNAc(b1-2)[Neu5Ac(a2-6)Gal(b1-4)GlcNAc(b1-4)]Man(a1-3)[GlcNAc(b1-4)][Neu5Ac(a2-6)Gal(b1-4)GlcNAc(b1-4)Man(a1-6)]Man(b1-4)GlcNAc(b1-4)GlcNAc
# Method in brief: as §1
# [18] = target: Neu5Ac(a2-6)GlcNAc(b1-4)GlcNAc
# Method in brief: as §1
# [19] = target: Neu5Ac(a2-8)Neu5Ac(a2-3)[GalNAc(b1-4)]Gal(b1-4)Glc
# Method in brief: as §1
# [20] = target: Neu5Ac(a2-8)Neu5Gc(a2-3)Gal(b1-4)GlcNAc
# Method in brief: as §1
# [21] = target: Neu5Ac9Ac(a2-6)Gal(b1-4)GlcNAc
# Method in brief: as §1
# [22] = target: Neu5Gc(a2-3)Gal(b1-4)GlcNAc
# Method in brief: as §1
# [23] = target: Neu5Gc(b2-6)Gal(b1-4)GlcNAc
# Method in brief: as §1
binder,measurement,setting,value
"SAOUHSC 02783 (Staphylococcus aureus), Q5HD69 (protein) MIHSKKLTLGICLVLLIILIVGYVIMTKTNGRNAQIKDTFNQTLKLYPTKNLDDFYDKEGFRDQEFKKGDKGTWIVNSEMVIEPKGKDMETRGMVLYINRNTRTTKGYYFISEMTDDSNGRPKDDEKRYPVKMEHNKIIPTKPLPNDKLKKEIENFKFFVQYGNFKDINDYKDGDISYNPNVPSYSAKYQLNNDDYNVQQLRKRYDIPTKQAPKLLLKGDGDLKGSSVGSRSLEFTFVENKEENIYFTDSVQYTPSEDTRYESN",glycan array binding signal (z-score),[1],-0.821
same,glycan array binding signal (z-score),[2],1.11
same,glycan array binding signal (z-score),[3],-0.289
same,glycan array binding signal (z-score),GlcNAc(b1-3)Fuc,-0.235
same,glycan array binding signal (z-score),[4],-0.447
same,glycan array binding signal (z-score),[5],2.6
same,glycan array binding signal (z-score),[6],2.84
same,glycan array binding signal (z-score),[7],-0.476
same,glycan array binding signal (z-score),[8],0.133
same,glycan array binding signal (z-score),[9],0.494
same,glycan array binding signal (z-score),[10],-0.869
same,glycan array binding signal (z-score),[11],6.23
same,glycan array binding signal (z-score),[12],0.306
same,glycan array binding signal (z-score),[13],-0.998
same,glycan array binding signal (z-score),[14],-1.44
same,glycan array binding signal (z-score),[15],-0.162
same,glycan array binding signal (z-score),[16],2.81
same,glycan array binding signal (z-score),[17],0.093
same,glycan array binding signal (z-score),[18],1.36
same,glycan array binding signal (z-score),[19],-0.759
same,glycan array binding signal (z-score),[20],-1.02
same,glycan array binding signal (z-score),[21],1.65
same,glycan array binding signal (z-score),[22],3.09
same,glycan array binding signal (z-score),[23],-0.76
